The nature of assay [1]: NCI Yeast Anticancer Drug Screen. Data for the rad50 strain (AID 155).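 Further: 0% = growth of vehicle-only cultures of the same strain.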 The conditions noted are these: S. cerevisiae rad50 strain growth inhibition, stronger effect = higher value. In outline: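 Inhibition values express reduced yeast growth in compound-treated cultures relative to vehicle-treated controls.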
The nature of assay [2]: NCI Yeast Anticancer Drug Screen. Data for the mec2-1 strain (AID 157). The conditions noted are these: S. cerevisiae mec2-1 strain, stronger effect = higher value. In outline: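 mec2-1 yeast strain, carrying an alteration in DNA damage repair or cell cycle control, was exposed to compounds; growth inhibition was measured relative to vehicle-treated controls.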
The nature of assay [3]: NCI Yeast Anticancer Drug Screen. Data for the sgs1 mgt1 strain (AID 161).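 Further: 0% = growth of cultures given vehicle only.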 The conditions noted are these: S. cerevisiae sgs1 mgt1 strain, stronger effect = higher value. In outline: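 Yeast cells carrying a defined DNA-repair defect were exposed to test compounds. Growth inhibition was measured relative to vehicle-treated controls.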
Assay [4] can be described thus: NCI Yeast Anticancer Drug Screen. Data for the cln2 rad14 strain (AID 165).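 Further: 0% = growth equal to vehicle treated cultures.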 The conditions noted are these: S. cerevisiae cln2 rad14 strain, stronger effect = higher value. In outline:
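Yeast carrying cln2 and rad14 alterations (cell cycle control and DNA damage repair) were exposed to compounds. Growth inhibition was measured against vehicle-treated controls.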

Assay [5] in a line: NCI Yeast Anticancer Drug Screen. Data for the bub3 strain (AID 167). The conditions noted are these: S. cerevisiae bub3 mutant strain, stronger effect = higher value. In outline: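 Steps: expose the mutant yeast strain to compound; grow alongside vehicle-treated cultures; measure growth; express inhibition against the vehicle cultures.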
Assay [6] in a line: NCI Yeast Anticancer Drug Screen. Data for the mlh1 rad18 strain (AID 175). The conditions noted are these: S. cerevisiae mlh1 rad18 strain growth inhibition, stronger effect = higher value. In outline:
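Growth inhibition of the yeast strain was measured after compound exposure and expressed relative to vehicle-treated controls. The strain carries defined defects in DNA damage repair.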

[7] abbreviates: at 5.0 µM (retest, dose inferred, filed as 0.5).
Where [8] appears, read: at 50.0 µM (retest, dose inferred, filed as 5.0).

This is part of a sample that, as a whole, favours compounds with a hit. Of some 79,000 tested, about 15% had one in any assay. Unmarked numbers belong to inactive results. Calls of active or inactive are those of the source. No stated cut-off is given here; in the data, active means growth inhibition above about 70%; inactive means the rest.

Turning to `CC(C)(C)C1=CC(=CC=C2C=CN(CCO)C=C2)C=C(C(C)(C)C)C1=O`, the growth inhibition was -2% in assay [1] (setting [7]); 98% (active) in assay [1] (setting [8]); 29.1% in assay [1] (at 50.0 µM); 0% in assay [2] (setting [7]); 28% in assay [2] (setting [8]); 35.5% in assay [2] (at 50.0 µM). The growth inhibition in assay [3] (setting [7]) was -3%; in assay [3] (setting [8]) it was 51%; in assay [3] (at 50.0 µM), 24.6%; in assay [4] (setting [7]), 0%; in assay [4] (setting [8]), 60%; in assay [4] (at 50.0 µM), 31.8%. The growth inhibition in assay [5] (setting [7]) is -5%; in assay [5] (setting [8]) it was 28%; in assay [5] (at 50.0 µM), 31.6%; in assay [6] (setting [7]), -6%; in assay [6] (setting [8]), 73% (active); in assay [6] (at 50.0 µM), 97% (active).

Take `C(=C\c1cccc2ccccc12)/c1ccncc1`: the growth inhibition in assay [1] (setting [7]) was 8%; in assay [1] (setting [8]), 97% (active); in assay [1] (at 50.0 µM) it was 98.9% (active); in assay [2] (setting [7]), -19%; in assay [2] (setting [8]), 99% (active); in assay [2] (at 50.0 µM), 99.2% (active). Also, the growth inhibition in assay [3] (setting [7]) was -14%; in assay [3] (setting [8]) it was 98% (active); in assay [3] (at 50.0 µM), 99.2% (active); in assay [4] (setting [7]), -2%; in assay [4] (setting [8]) it was 96% (active); in assay [4] (at 50.0 µM), 99% (active). In addition, the growth inhibition was 4% in assay [5] (setting [7]); 97% (active) in assay [5] (setting [8]); 98.5% (active) in assay [5] (at 50.0 µM); -11% in assay [6] (setting [7]); 98% (active) in assay [6] (setting [8]); 99.1% (active) in assay [6] (at 50.0 µM).

In the case of `COc1ccc(NC2Oc3cc4c(cc3C(c3cccc(OC)c3OC)C2C)OCO4)cc1` (configuration not stated), the growth inhibition in assay [1] (setting [7]) was -24%; in assay [1] (setting [8]) it was 17%; in assay [1] (at 50.0 µM) it was 48%; in assay [2] (setting [7]), -13%; in assay [2] (setting [8]), -15%; in assay [2] (at 50.0 µM), 49.5%. For the same compound, the growth inhibition in assay [3] (setting [7]) was -6%; in assay [3] (setting [8]), -1%; in assay [3] (at 50.0 µM), 47.9%; in assay [4] (setting [7]), -10%; in assay [4] (setting [8]) it was 12%; in assay [4] (at 50.0 µM), 41.1%. For the same compound, the growth inhibition in assay [5] (setting [7]) was -32%; in assay [5] (setting [8]), 13%; in assay [5] (at 50.0 µM), 65.3%; in assay [6] (setting [7]), -19%; in assay [6] (setting [8]), 9%; in assay [6] (at 50.0 µM) it was 71.3% (active).

With `CCCCCN(CCCCC)CCCNc1ccc(C)c2sc3ccccc3c(=O)c12`, the growth inhibition in assay [1] (setting [7]) is 98% (active); in assay [1] (setting [8]) it was 96% (active); in assay [1] (at 50.0 µM), 98.4% (active); in assay [2] (setting [7]) it was 99% (active); in assay [2] (setting [8]), 98% (active); in assay [2] (at 50.0 µM), 99% (active). For the same compound, the growth inhibition in assay [3] (setting [7]) was 99% (active); in assay [3] (setting [8]), 98% (active); in assay [3] (at 50.0 µM) it was 99% (active); in assay [4] (setting [7]), 99% (active); in assay [4] (setting [8]), 95% (active); in assay [4] (at 50.0 µM), 95% (active). Moreover, the growth inhibition was 99% (active) in assay [5] (setting [7]); 96% (active) in assay [5] (setting [8]); 98% (active) in assay [5] (at 50.0 µM); 99% (active) in assay [6] (setting [7]); 97% (active) in assay [6] (setting [8]); 97.5% (active) in assay [6] (at 50.0 µM).

In the case of `C/C(=N/O)c1ccc2c(c1)C(=NO)c1cc(/C(C)=N/O)ccc1-2`, the growth inhibition in assay [1] (setting [7]) is 19%; in assay [1] (setting [8]), 98% (active); in assay [1] (at 50.0 µM), 89.9% (active); in assay [2] (setting [7]), -10%; in assay [2] (setting [8]), 99% (active); in assay [2] (at 50.0 µM), 94.7% (active). Moreover, the growth inhibition in assay [3] (setting [7]) is 10%; in assay [3] (setting [8]), 99% (active); in assay [3] (at 50.0 µM) it was 94.2% (active); in assay [4] (setting [7]) it was 14%; in assay [4] (setting [8]) it was 99% (active); in assay [4] (at 50.0 µM), 93.7% (active). Also, the growth inhibition in assay [5] (setting [7]) is 21%; in assay [5] (setting [8]), 98% (active); in assay [5] (at 50.0 µM), 93.5% (active); in assay [6] (setting [7]), 1%; in assay [6] (setting [8]) it was 98% (active); in assay [6] (at 50.0 µM), 91% (active).

With `CCCCCN(CCCCC)CC(O)c1cccc2cc(Cl)ccc12` (configuration not stated), the growth inhibition in assay [1] (setting [7]) was -1%; in assay [1] (setting [8]) it was 98% (active); in assay [1] (at 50.0 µM), 99.5% (active); in assay [2] (setting [7]) it was -1%; in assay [2] (setting [8]), 98% (active); in assay [2] (at 50.0 µM), 99.7% (active). In addition, the growth inhibition in assay [3] (setting [7]) is 4%; in assay [3] (setting [8]), 99% (active); in assay [3] (at 50.0 µM) it was 99.6% (active); in assay [4] (setting [7]) it was -4%; in assay [4] (setting [8]) it was 99% (active); in assay [4] (at 50.0 µM), 99.5% (active). Moreover, the growth inhibition in assay [5] (setting [7]) was 2%; in assay [5] (setting [8]) it was 99% (active); in assay [5] (at 50.0 µM), 99.5% (active); in assay [6] (setting [7]), 0%; in assay [6] (setting [8]), 99% (active); in assay [6] (at 50.0 µM), 99.6% (active).

On to `Oc1ccc(C2CCCCC2)cc1`, for which the growth inhibition is 1% in assay [1] (setting [7]); 59% in assay [1] (setting [8]); 85.5% (active) in assay [1] (at 50.0 µM); -4% in assay [2] (setting [7]); 51% in assay [2] (setting [8]); 79.5% (active) in assay [2] (at 50.0 µM). The growth inhibition in assay [3] (setting [7]) is -10%; in assay [3] (setting [8]), 54%; in assay [3] (at 50.0 µM), 95.3% (active); in assay [4] (setting [7]) it was -4%; in assay [4] (setting [8]), 37%; in assay [4] (at 50.0 µM) it was 5.7%. The growth inhibition was -4% in assay [5] (setting [7]); 62% in assay [5] (setting [8]); 48.6% in assay [5] (at 50.0 µM); 0% in assay [6] (setting [7]); 40% in assay [6] (setting [8]); 93.8% (active) in assay [6] (at 50.0 µM).

With `CN1C(Cl)=NS(=O)(=O)c2ccccc21`, the growth inhibition in assay [1] (setting [7]) was 18%; in assay [1] (setting [8]), 22%; in assay [1] (at 50.0 µM), -23%; in assay [2] (setting [7]), 14%; in assay [2] (setting [8]), 19%; in assay [2] (at 50.0 µM) it was -5.6%. In addition, the growth inhibition was 9% in assay [3] (setting [7]); 18% in assay [3] (setting [8]); -12.4% in assay [3] (at 50.0 µM); 20% in assay [4] (setting [7]); 20% in assay [4] (setting [8]); -1.3% in assay [4] (at 50.0 µM). Further, the growth inhibition was 15% in assay [5] (setting [7]); 11% in assay [5] (setting [8]); 6.35% in assay [5] (at 50.0 µM); 15% in assay [6] (setting [7]); 25% in assay [6] (setting [8]); 8.95% in assay [6] (at 50.0 µM).

Turning to `Cc1cc2nc3ccc(N)cc3oc-2cc1=[N+](C)C`, the growth inhibition in assay [1] (setting [7]) was 6%; in assay [1] (setting [8]), 95% (active); in assay [1] (at 50.0 µM) it was 95.6% (active); in assay [2] (setting [7]) it was 14%; in assay [2] (setting [8]) it was 96% (active); in assay [2] (at 50.0 µM), 92.8% (active). The growth inhibition was -9% in assay [3] (setting [7]); 91% (active) in assay [3] (setting [8]); 74% (active) in assay [3] (at 50.0 µM); -12% in assay [4] (setting [7]); 93% (active) in assay [4] (setting [8]); 81.5% (active) in assay [4] (at 50.0 µM). Further, the growth inhibition is -8% in assay [5] (setting [7]); 94% (active) in assay [5] (setting [8]); 78.2% (active) in assay [5] (at 50.0 µM); 7% in assay [6] (setting [7]); 92% (active) in assay [6] (setting [8]); 3.8% in assay [6] (at 50.0 µM).
